Measurements taken from article PMC11574364.

The sequences below were run against T1, YTHDF1 (Homo sapiens, UniProt Q9BYJ9) (assay: protein domain microarray probed with biotinylated miRNA; Domain array: 20 mM Tris-HCl pH 7.4, 200 mM KCl, 0.2 mM EDTA, 0.05% NP40, 2 ug/ul heparin, overnight 4 C. ORF array: PBS pH 7.0 with RNase inhibitor, 100 ng RNA; high values mean tight binding). Settings: ssRNA.
T1 sequence: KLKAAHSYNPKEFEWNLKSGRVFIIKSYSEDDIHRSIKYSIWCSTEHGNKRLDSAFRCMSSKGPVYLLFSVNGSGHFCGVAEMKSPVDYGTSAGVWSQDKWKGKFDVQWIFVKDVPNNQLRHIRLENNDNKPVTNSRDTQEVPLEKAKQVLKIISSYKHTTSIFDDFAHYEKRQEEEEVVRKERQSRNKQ
UGAGGUAGUAGGUUGUAUAGUU was tested, and the binding signal was 22.8 ± 4.72 fluorescence intensity. For AGAGGUAGUAGGUUGCAUAGUU, the binding signal was 52.7 ± 4.33 fluorescence intensity. UGAGGUAGUAGGUUGUGUGGUU showed a binding signal of 113 ± 10.3 fluorescence intensity. For CAGUGCAAUGAUGAAAGGGCAU, the binding signal was 51.305 ± 0.0212 fluorescence intensity. UGAGGUAGUAGGUUGUAUGGUU gave a binding signal of 76.9 ± 5.2 fluorescence intensity.

These sequences were tested against T2, RBM27 (Homo sapiens, UniProt Q9P2N5) in the same assay as above. Settings: ssRNA.
T2 sequence: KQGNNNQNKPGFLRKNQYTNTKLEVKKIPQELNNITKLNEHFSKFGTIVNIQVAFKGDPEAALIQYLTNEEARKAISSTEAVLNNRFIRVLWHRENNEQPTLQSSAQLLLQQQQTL
UAGCUUAUCAGACUGAUGUUGA gave a binding signal of 145 ± 5.61 fluorescence intensity. In the case of UGAGGUAGUAGGUUGUAUAGUU, the binding signal is reported as 102 ± 16.8 fluorescence intensity. AGAGGUAGUAGGUUGCAUAGUU was tested, and the binding signal was 486 ± 29.4 fluorescence intensity. Work on UGAGGUAGUAGGUUGUGUGGUU yielded a binding signal of 985 ± 77.1 fluorescence intensity. Sequence CAGUGCAAUGAUGAAAGGGCAU has a binding signal of 288 ± 4.19 fluorescence intensity. For UGAGGUAGUAGGUUGUAUGGUU, the binding signal was 657 ± 47.5 fluorescence intensity.

Target: T3, STAU2(3) (Homo sapiens, UniProt Q9NUL3)
T3 chain: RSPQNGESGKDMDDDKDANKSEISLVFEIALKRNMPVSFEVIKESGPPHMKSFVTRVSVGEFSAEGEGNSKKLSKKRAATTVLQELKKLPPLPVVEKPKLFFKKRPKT
Test: as above
Settings: ssRNA
With AGAGGUAGUAGGUUGCAUAGUU the binding signal was 34.1 ± 5.01 fluorescence intensity. For UGAGGUAGUAGGUUGUGUGGUU, the binding signal was 121 ± 14.8 fluorescence intensity. With CAGUGCAAUGAUGAAAGGGCAU the binding signal was 37.5 ± 2.47 fluorescence intensity. In the case of UGAGGUAGUAGGUUGUAUGGUU, the binding signal is reported as 60.2 ± 7.26 fluorescence intensity.

What follows are sequences tested against T4, RKHD3(1-2) (Homo sapiens, UniProt Q6ZN04) in the same assay as above. Settings: ssRNA.
T4 sequence: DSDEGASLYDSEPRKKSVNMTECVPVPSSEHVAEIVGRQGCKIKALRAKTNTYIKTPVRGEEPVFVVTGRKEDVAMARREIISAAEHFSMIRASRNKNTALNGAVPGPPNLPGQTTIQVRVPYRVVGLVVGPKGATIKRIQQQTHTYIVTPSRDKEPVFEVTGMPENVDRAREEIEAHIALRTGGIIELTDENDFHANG
In the case of UAGCUUAUCAGACUGAUGUUGA, the binding signal is reported as 1110 ± 41.5 fluorescence intensity. UGAGGUAGUAGGUUGUAUAGUU was tested, and the binding signal was 1250 ± 20.7 fluorescence intensity. AGAGGUAGUAGGUUGCAUAGUU showed a binding signal of 2320 ± 70.7 fluorescence intensity. With UGAGGUAGUAGGUUGUGUGGUU the binding signal was 1502 ± 3.98 fluorescence intensity. Sequence CAGUGCAAUGAUGAAAGGGCAU has a binding signal of 1440 ± 55 fluorescence intensity. UGAGGUAGUAGGUUGUAUGGUU was tested, and the binding signal was 1740 ± 134 fluorescence intensity.

What follows are sequences tested against T5, RBM19(2-4) (Homo sapiens, UniProt Q9Y4C8) in the same assay as above. Settings: ssRNA.
T5 sequence: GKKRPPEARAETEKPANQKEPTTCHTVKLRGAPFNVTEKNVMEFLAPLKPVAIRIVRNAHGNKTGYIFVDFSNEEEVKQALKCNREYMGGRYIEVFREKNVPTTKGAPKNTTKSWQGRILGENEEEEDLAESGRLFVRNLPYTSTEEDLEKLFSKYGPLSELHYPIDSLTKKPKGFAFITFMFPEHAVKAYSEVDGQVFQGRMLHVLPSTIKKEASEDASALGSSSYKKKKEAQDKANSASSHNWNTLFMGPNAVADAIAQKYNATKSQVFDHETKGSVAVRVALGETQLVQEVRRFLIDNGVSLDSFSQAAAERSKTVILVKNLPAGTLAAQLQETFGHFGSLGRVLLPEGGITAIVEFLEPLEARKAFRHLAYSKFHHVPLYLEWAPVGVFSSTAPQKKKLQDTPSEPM
UAGCUUAUCAGACUGAUGUUGA was tested, and the binding signal was 901 ± 119 fluorescence intensity. UGAGGUAGUAGGUUGUAUAGUU gave a binding signal of 902 ± 121 fluorescence intensity. AGAGGUAGUAGGUUGCAUAGUU was tested, and the binding signal was 2390 ± 546 fluorescence intensity. UGAGGUAGUAGGUUGUGUGGUU gave a binding signal of 1520 ± 225 fluorescence intensity. Work on CAGUGCAAUGAUGAAAGGGCAU yielded a binding signal of 2090 ± 439 fluorescence intensity. UGAGGUAGUAGGUUGUAUGGUU was tested, and the binding signal was 1810 ± 313 fluorescence intensity.

The sequences below were run against T6, RBM26(2) (Homo sapiens, UniProt Q5T8P6) in the same assay as above. Settings: ssRNA.
T6 sequence: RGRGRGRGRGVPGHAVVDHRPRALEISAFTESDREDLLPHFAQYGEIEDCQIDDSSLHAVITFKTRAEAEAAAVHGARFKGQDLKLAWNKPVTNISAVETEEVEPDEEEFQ
Sequence UGAGGUAGUAGGUUGUAUAGUU has a binding signal of 23.4 ± 0.552 fluorescence intensity. AGAGGUAGUAGGUUGCAUAGUU was tested, and the binding signal was 168 ± 6.55 fluorescence intensity. UGAGGUAGUAGGUUGUGUGGUU showed a binding signal of 248 ± 3.91 fluorescence intensity. CAGUGCAAUGAUGAAAGGGCAU was tested, and the binding signal was 25.8 ± 3.42 fluorescence intensity. In the case of UGAGGUAGUAGGUUGUAUGGUU, the binding signal is reported as 298 ± 14 fluorescence intensity.

These sequences were tested against T7, RBM14 (Homo sapiens, UniProt Q96PK6) in the same assay as above. Settings: ssRNA.
T7 sequence: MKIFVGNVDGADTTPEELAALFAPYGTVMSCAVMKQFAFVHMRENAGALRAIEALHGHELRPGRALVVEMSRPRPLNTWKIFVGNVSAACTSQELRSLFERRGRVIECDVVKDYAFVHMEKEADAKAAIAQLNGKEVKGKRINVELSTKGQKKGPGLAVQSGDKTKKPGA
For AGAGGUAGUAGGUUGCAUAGUU, the binding signal was 26.3 ± 7.16 fluorescence intensity. Work on UGAGGUAGUAGGUUGUGUGGUU yielded a binding signal of 66.3 ± 8.01 fluorescence intensity. Work on CAGUGCAAUGAUGAAAGGGCAU yielded a binding signal of 23.1 ± 3.36 fluorescence intensity. Work on UGAGGUAGUAGGUUGUAUGGUU yielded a binding signal of 39.7 ± 3.13 fluorescence intensity.

Each sequence was assayed against RALYL (Homo sapiens, UniProt Q86SE5) in the same assay as above. Settings: ssRNA.
Sequence of RALYL (Q86SE5 1-115): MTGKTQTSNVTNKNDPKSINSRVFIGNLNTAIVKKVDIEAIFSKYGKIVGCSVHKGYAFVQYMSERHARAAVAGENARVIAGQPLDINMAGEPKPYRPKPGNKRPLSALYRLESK
UAGCUUAUCAGACUGAUGUUGA was tested, and the binding signal was 190 ± 59.9 fluorescence intensity. Work on UGAGGUAGUAGGUUGUAUAGUU yielded a binding signal of 319 ± 85.1 fluorescence intensity. AGAGGUAGUAGGUUGCAUAGUU showed a binding signal of 932 ± 89.3 fluorescence intensity. Sequence UGAGGUAGUAGGUUGUGUGGUU has a binding signal of 1030 ± 103 fluorescence intensity. CAGUGCAAUGAUGAAAGGGCAU was tested, and the binding signal was 381 ± 18.7 fluorescence intensity. For UGAGGUAGUAGGUUGUAUGGUU, the binding signal was 1090 ± 62.2 fluorescence intensity.

What follows are sequences tested against T8, PIG38 (Homo sapiens, UniProt Q8TC92) in the same assay as above. Settings: ssRNA.
T8 sequence: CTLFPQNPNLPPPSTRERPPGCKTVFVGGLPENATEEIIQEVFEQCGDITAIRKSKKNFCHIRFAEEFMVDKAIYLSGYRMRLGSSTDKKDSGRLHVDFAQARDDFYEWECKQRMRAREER
Work on UGAGGUAGUAGGUUGUAUAGUU yielded a binding signal of 21.4 ± 1.44 fluorescence intensity. AGAGGUAGUAGGUUGCAUAGUU showed a binding signal of 44.1 ± 0.488 fluorescence intensity. UGAGGUAGUAGGUUGUGUGGUU was tested, and the binding signal was 72.8 ± 3.97 fluorescence intensity. CAGUGCAAUGAUGAAAGGGCAU gave a binding signal of 31.7 ± 0.785 fluorescence intensity. With UGAGGUAGUAGGUUGUAUGGUU the binding signal was 53 ± 2.3 fluorescence intensity.

These sequences were tested against KRR1 (Homo sapiens, UniProt Q13601) in the same assay as above. Settings: ssRNA.
Sequence of KRR1 (Q13601 36-250): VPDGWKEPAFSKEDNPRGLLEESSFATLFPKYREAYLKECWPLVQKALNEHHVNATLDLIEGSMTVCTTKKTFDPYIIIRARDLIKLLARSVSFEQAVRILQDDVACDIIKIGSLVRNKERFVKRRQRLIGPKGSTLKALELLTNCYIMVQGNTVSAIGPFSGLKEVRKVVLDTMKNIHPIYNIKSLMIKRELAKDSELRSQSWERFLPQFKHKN
Sequence UGAGGUAGUAGGUUGUAUAGUU has a binding signal of 20.5 ± 1.99 fluorescence intensity. Sequence AGAGGUAGUAGGUUGCAUAGUU has a binding signal of 73.6 ± 7.55 fluorescence intensity. In the case of UGAGGUAGUAGGUUGUGUGGUU, the binding signal is reported as 153 ± 3.37 fluorescence intensity. In the case of CAGUGCAAUGAUGAAAGGGCAU, the binding signal is reported as 74.2 ± 2.13 fluorescence intensity. With UGAGGUAGUAGGUUGUAUGGUU the binding signal was 92.2 ± 12.2 fluorescence intensity.
